Sampled rows, rich in hits. Any-hit rate of the full collection: about 1.5%.
miR-122 sensor = inhibitors of miR-122 in Huh7 cells; Huh7 miR-122 Renilla luciferase sensor, 48 h; neutral wells = 0, positive control = 100; activation (reporter increase), % at 12.5 µM; 0.3% of 340,000 active;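 active means mean replicate activation score at least 90 and every replicate individually at or above 90; inconclusive means only one of the two criteria met; inactive means neither criterion met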;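 further: higher luciferase means less miR-122 activity so hits act as miR-122 inhibitors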
CASP6 VEID inh = blocks human caspase-6 cleavage activity. P55212. purified caspase-6, Z-VEID-R110 cleavage fluorescence. inhibition, % at 12.5 µM. 0.53% of 350,000 active. AID 686996;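 active means mean inhibition across replicates at least about 35%, with every replicate also reaching that limit, limit read from the data; inconclusive means only one of the two criteria met; inactive means neither criterion met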;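 further: 0% = median of neutral control wells and 100% = no fluorescence left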
AF4-AF9 inh = inhibitors of human MLL-AF4/AF9 interaction; P42568; AlphaScreen, biotin-AF4 peptide binding to FLAG-AF9; inhibition, % at 10 µM; 0.47% of 350,000 active;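 active means every replicate reaching a set inhibition limit, whatever the replicate mean, cut at about 25% in these data; inconclusive means mean inhibition reaches that limit but some replicates miss it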;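 further: 0% = plate neutral control median and 100% = total signal loss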
NSD2 inh = inhibitors of human histone methyltransferase NSD2 | NSD2 peptide methylation, AlphaScreen, 120 min | 0.54% of 310,000 active | AID 743445 | inhibition, % at 12.5 µM; in the data active means inhibition above about 50%
RAD52 anneal inh = RAD52 (human) annealing inhibition | P43351 | recombinant RAD52 DNA annealing, FRET fluorescence | inhibition, % at 18.7 µM | 0.46% of 360,000 active;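 active means every replicate showing at least 50% inhibition; inconclusive means mean inhibition at least 50% but not in every replicate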
Target sequence (P43351 whole entry, looked up): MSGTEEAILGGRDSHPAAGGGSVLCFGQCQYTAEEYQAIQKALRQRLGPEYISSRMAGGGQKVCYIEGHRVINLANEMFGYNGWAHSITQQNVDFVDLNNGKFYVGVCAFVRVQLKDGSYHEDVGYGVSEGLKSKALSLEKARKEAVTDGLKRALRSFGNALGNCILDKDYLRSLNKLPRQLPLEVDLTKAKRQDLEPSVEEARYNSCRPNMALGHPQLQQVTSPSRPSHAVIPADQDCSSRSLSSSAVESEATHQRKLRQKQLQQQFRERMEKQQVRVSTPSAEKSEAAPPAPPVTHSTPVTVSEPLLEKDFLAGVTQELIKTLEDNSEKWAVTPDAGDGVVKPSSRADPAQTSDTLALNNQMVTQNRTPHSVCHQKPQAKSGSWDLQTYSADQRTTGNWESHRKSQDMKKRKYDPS
* hit, by the source's call; ? = inconclusive; / = no result given; ! = a repeat was not active; [ ] = remark or other dose.

SMILES	miR-122 sensor	CASP6 VEID inh	AF4-AF9 inh	NSD2 inh	RAD52 anneal inh
CC(=O)OC1CC(OC2C(O)CC(OC3C(O)CC(OC4CCC5(C)C(CCC6C5CC(O)C5(C)C(C7=CC(=O)OC7)CCC65O)C4)OC3C)OC2C)OC(C)C1OC1OC(CO)C(O)C(O)C1O (stereo not given)	126*	/	-4	/	-4
Cc1ccccc1-c1ccc([C@H]2[C@H]3CN(C(=O)Cc4ccccn4)CCCCN3[C@H]2CO)cc1	3[16.7 µM]	13	-6	/	-17
O=c1oc2ccccc2c(O)c1C(c1ccc([N+](=O)[O-])cc1)c1c(O)c2ccccc2oc1=O	10	24	-2	10	-10
CC[C@@H](CO)NC(=O)[C@@H]1C=C2c3cccc4[nH]cc(c34)C[C@H]2N(C)C1	-4	62*	?	/	-87
O=C1C(=O)c2ccccc2-c2ccccc21	5	54*	3	/	5
COC(=O)[C@H]1[C@H](CO)[C@H]2Cn3c(ccc(-c4ccncc4)c3=O)[C@@H]1N2CCc1ccccc1	/	-2	0	/	-12
CC[C@@H](CO)NC(=O)[C@@H]1C=C2c3cccc4c3c(cn4C)C[C@H]2N(C)C1	-2	73*	12	/	-280
O=C1C(=O)c2cccc3cccc1c23	/	0	5	10	-7
CC=Cc1ccc2n(c1=O)C[C@H]1[C@H](CO)[C@@H](C(=O)O)[C@@H]2N1S(=O)(=O)c1ccccc1F (mixture of isomers)	/	-1	-2	/	-7
Cc1cc(/C=C2\C(=O)NC(=O)N(Cc3ccco3)C2=O)c(C)n1-c1ccc(O)cc1	5	69*	1	8	-2
COC(=O)[C@@H]1[C@@H](CO)[C@@H]2Cn3c(cccc3=O)[C@H]1N2C(=O)C1CCCC1	9[16.7 µM]	-3	-4	/	5
O=C(Cc1ccccn1)N1CCCCN2[C@H](C1)[C@H](c1ccc(-c3ccccc3)cc1)[C@@H]2CO	1[16.7 µM]	1	-3	/	-22
COC(=O)[C@H]1[C@H](CO)[C@H]2Cn3c(ccc(/C=C/c4ccccc4)c3=O)[C@@H]1N2C(=O)C1CC1	/	3	-9	/	16
CCOC(=O)[C@@H]1[C@@H]2NC(=S)N(C)[C@@]1(C)Oc1ccccc12	/	1	-5	/	1
CCOC(=O)[C@@H]1[C@@H]2NC(=S)N(C)[C@@]1(COCc1ccc(OC)cc1)Oc1ccccc12	/	-3	6	/	22
CC1=C2C[C@H]3[C@@H](CC=C4C[C@@H](O)CC[C@@]43C)[C@@H]2CC[C@]12O[C@@H]1C[C@H](C)CN[C@@H]1C2C (stereo not given in full)	/	-4	-1	/	-2
CCc1ccc(N2C(=O)NC(=O)C(CCc3ccncc3)(CCc3ccncc3)C2=O)cc1	/	/	/	-3	/
OC[C@H]1Nc2ccc(C#Cc3cccnc3)cc2[C@H]2NCC[C@H]21	/	17	13	/	36
COc1ccc2[nH]c(C)c(CCNCc3cn(C)c4ccccc34)c2c1	/	-8	51*	39	34
O=C1CC=C2C3CC4N(CCC45c4cc(O)c(O)cc4N1C25)CC3=CCBr (stereo not given)	/	7	7	107*	33
C[C@@H]1CN([C@H](C)CO)C(=O)CCCn2cc(nn2)CO[C@@H]1CN(C)C(=O)Oc1ccc2ccccc2c1	2[16.7 µM]	/	-1	/	/
CN(C)C1C(=O)C(C(N)=O)=C(O)C2(O)C(=O)C3=C(O)c4c(O)cccc4C(C)(O)C3C(O)C12 (stereo not given)	-7	53*	6	/	-9
O=C(O)[C@H]1[C@H](CO)[C@H]2Cn3c(ccc(-c4ccc(F)cc4)c3=O)[C@@H]1N2CC1CCCCC1	/	2	1	/	5
COC(=O)[C@@H]1[C@@H](CO)[C@@H]2Cn3c(cccc3=O)[C@H]1N2Cc1nccs1	/	-1	-2	/	-1
CC[C@H](C)[C@@H]1NC(=O)CNC(=O)c2csc(n2)[C@H](C(C)(C)O)OC(=O)C(C)(C)[C@H](CCCC(C)(Cl)Cl)OC(=O)c2csc1n2	-17	40*	1	/	-4
SMILES	miR-122 sensor	CASP6 VEID inh	AF4-AF9 inh	NSD2 inh	RAD52 anneal inh
C=CCN1C(=O)/C(=C/c2ccc(Br)s2)C(=O)NC1=S	3	53*	0	23	-276
Cn1cccc1/C=C1\C(=O)NC(=O)N(Cc2ccco2)C1=O	10	/	/	24	/
COc1ccc(-c2ccc3n(c2=O)C[C@H]2[C@H](CO)[C@@H](C(=O)O)[C@@H]3N2C(=O)c2ccccc2F)cc1	/	-2	-2	/	-1
CNC(=S)N(C)CCc1cc2c(c(OC)c1C=C1C(=O)NC(=O)NC1=O)OCO2	2	1	65*	0	-13
COc1ccc(CCNCc2ccc(C)s2)cc1OC	/	6	0	8	-4
CCC(CO)NC(=O)C1C=C2c3cccc4[nH]cc(c34)CC2N(C)C1 (stereo not given)	-3	48*	?	/	-19
Cc1[nH]c2ccccc2c1CCNCc1cccnc1	4	-27	18	9	-3
COc1ccc(C#Cc2ccc([C@H]3[C@H]4CN(C(=O)Cc5ccccc5)CCCCN4[C@H]3CO)cc2)cc1	-5[16.7 µM]	-2	1	/	-10
COc1ccc(N2C(=O)CC(=O)NC2=O)cc1	236*	/	/	7	/
C/C=C/c1ccc(C2[C@@H]3CN(C(=O)CN(C)C)C[C@H]2N3)cc1 (stereo not given in full)	/	-1	14	/	58*!
CC(C)c1ccc(C(c2c(O)c3ccccc3oc2=O)c2c(O)c3ccccc3oc2=O)cc1	/	66*	-4	10	-3
O=C(Cc1ccccn1)N1CC2(C1)[C@H](c1ccccc1)[C@@H](CO)N2Cc1ccccn1	/	-1	2	/	-156
C=CCN1C(=O)NC(=O)/C(=C/c2c(CCN(C)C(=O)c3ccccc3)cc3c(c2OC)OCO3)C1=O	-7	3	-2	/	-31
Cc1oc2ccc(OC(=O)N(C)C)cc2c1C(=O)OC(C)C	143*	/	/	-1	/
CCOC(=O)C1CCN(/C=C2/C(=O)NC(=O)N(Cc3ccco3)C2=O)CC1	/	55*	/	22	-181
Cc1ccc(OCCn2cccc2/C=C2/C(=O)NC(=O)N(Cc3ccco3)C2=O)cc1	/	76*	-5	15	-115
O=C1NC(=O)C(CCc2ccncc2)(Cc2cccc(Cl)c2Cl)C(=O)N1c1ccc(Br)cc1 (stereo not given)	491*	/	/	-2	/
COc1ccc(Cc2nccc3cc(OC)c(OC)cc23)cc1OC	-4	54*	-6	/	14
[O-]c1ccccc1-[n+]1c(-c2ccccc2)cc(-c2ccccc2)cc1-c1ccccc1	/	0	23	/	61*
Cc1cc(/C=C2\C(=O)NC(=O)N(Cc3ccco3)C2=O)c(C)n1-c1ccc(C(=O)O)cc1	-25	71*	8	/	-66
CCOC(=O)c1c(-c2ccc(OC)cc2)oc2ccc(OC(=O)N(C)C)cc12	2	/	/	/	/
Cc1ccc(-n2c(C)cc(/C=C3/C(=O)NC(=O)N(Cc4ccco4)C3=O)c2C)cc1	-4	/	/	1	/
O=C1CC=C2C3CC4N(CCC45c4ccccc4N1C25)CC3=CCO (stereo not given)	/	1	-2	-2	1

Assay outcomes as filed in PubChem.
